How the values were obtained:
[1] = target: T1, Protein kinase C zeta type (Homo sapiens) (UniProt Q05513); settings: at 1 µM
T1 sequence (whole entry): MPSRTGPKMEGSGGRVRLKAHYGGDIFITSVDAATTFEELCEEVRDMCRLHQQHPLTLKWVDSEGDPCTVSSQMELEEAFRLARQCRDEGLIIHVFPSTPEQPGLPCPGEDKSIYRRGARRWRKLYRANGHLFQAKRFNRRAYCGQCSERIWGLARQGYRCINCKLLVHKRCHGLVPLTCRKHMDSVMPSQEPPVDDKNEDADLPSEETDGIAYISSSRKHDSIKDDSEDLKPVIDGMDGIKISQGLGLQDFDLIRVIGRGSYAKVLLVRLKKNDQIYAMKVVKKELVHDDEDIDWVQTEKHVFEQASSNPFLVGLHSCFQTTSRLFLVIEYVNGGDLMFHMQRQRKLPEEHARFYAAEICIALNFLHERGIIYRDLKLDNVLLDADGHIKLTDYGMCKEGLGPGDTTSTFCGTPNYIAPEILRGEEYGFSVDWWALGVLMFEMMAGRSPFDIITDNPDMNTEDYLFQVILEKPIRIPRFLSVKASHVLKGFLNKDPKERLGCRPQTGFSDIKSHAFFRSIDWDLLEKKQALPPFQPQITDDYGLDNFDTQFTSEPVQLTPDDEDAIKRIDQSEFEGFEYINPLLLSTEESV

[2] = target: T2, Mitogen-activated protein kinase kinase kinase 5 (Homo sapiens) (UniProt Q99683); settings: at 10 µM
T2 sequence (whole entry): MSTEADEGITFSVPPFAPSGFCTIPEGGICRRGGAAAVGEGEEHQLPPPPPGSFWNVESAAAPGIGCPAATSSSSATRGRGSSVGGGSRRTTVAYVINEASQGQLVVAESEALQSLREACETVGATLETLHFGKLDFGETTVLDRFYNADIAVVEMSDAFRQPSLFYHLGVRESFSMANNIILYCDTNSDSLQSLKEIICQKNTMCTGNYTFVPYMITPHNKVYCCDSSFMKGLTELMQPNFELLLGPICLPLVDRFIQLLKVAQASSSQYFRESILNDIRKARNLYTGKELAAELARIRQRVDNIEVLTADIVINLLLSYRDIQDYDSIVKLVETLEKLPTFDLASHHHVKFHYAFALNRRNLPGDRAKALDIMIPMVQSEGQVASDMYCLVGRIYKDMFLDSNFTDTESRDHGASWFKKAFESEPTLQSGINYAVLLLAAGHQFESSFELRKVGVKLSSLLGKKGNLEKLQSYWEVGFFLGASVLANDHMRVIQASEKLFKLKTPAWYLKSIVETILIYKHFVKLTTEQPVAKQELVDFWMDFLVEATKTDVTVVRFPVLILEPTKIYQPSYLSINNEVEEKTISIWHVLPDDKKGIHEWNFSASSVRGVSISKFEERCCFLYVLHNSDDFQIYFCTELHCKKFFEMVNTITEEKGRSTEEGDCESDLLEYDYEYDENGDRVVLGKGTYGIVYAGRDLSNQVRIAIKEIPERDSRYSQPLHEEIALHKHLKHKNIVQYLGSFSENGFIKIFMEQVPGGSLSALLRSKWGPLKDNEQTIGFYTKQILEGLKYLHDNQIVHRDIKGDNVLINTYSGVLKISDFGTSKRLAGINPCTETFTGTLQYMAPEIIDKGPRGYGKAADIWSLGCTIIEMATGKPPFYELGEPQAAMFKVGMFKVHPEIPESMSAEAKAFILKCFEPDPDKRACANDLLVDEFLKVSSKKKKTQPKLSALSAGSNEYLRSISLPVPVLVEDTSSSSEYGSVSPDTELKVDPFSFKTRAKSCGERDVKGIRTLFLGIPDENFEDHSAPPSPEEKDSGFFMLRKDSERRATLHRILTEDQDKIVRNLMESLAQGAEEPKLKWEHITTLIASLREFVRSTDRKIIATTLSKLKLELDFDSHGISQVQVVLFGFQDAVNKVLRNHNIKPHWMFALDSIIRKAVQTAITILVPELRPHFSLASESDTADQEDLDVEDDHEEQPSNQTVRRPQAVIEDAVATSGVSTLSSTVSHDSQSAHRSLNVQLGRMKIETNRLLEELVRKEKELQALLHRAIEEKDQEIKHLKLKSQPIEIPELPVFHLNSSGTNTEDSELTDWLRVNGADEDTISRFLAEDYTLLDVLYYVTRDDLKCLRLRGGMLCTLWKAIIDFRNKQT

[3] = target: Tyrosine-protein kinase ABL1 (Homo sapiens) (UniProt P00519); settings: at 1 µM
[4] = target: Tyrosine-protein kinase ABL1 (Homo sapiens) (UniProt P00519); settings: at 10 µM
[5] = target: Tyrosine-protein kinase ABL2 (Homo sapiens) (UniProt P42684); settings: at 1 µM
[6] = target: Tyrosine-protein kinase ABL2 (Homo sapiens) (UniProt P42684); settings: at 10 µM
[7] = target: T3, Aurora kinase A (Homo sapiens) (UniProt O14965); settings: at 1 µM
T3 sequence (whole entry): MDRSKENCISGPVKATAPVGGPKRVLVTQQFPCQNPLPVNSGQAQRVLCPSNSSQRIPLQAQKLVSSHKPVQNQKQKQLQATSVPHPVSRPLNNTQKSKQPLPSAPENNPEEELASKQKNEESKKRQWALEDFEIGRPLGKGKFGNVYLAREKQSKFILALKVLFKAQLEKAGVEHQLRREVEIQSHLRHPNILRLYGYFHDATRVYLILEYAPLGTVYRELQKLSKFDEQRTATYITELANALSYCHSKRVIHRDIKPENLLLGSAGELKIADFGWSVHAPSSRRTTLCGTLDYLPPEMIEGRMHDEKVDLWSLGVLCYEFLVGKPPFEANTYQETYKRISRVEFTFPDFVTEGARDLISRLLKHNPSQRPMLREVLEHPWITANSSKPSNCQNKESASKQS

[8] = target: T3, Aurora kinase A (Homo sapiens); settings: at 10 µM
[9] = target: Aurora kinase B (Homo sapiens) (UniProt Q96GD4); settings: at 1 µM
[10] = target: Aurora kinase B (Homo sapiens) (UniProt Q96GD4); settings: at 10 µM

Tyrosine-protein kinase ABL2 (Homo sapiens), sequence (P42684 whole entry): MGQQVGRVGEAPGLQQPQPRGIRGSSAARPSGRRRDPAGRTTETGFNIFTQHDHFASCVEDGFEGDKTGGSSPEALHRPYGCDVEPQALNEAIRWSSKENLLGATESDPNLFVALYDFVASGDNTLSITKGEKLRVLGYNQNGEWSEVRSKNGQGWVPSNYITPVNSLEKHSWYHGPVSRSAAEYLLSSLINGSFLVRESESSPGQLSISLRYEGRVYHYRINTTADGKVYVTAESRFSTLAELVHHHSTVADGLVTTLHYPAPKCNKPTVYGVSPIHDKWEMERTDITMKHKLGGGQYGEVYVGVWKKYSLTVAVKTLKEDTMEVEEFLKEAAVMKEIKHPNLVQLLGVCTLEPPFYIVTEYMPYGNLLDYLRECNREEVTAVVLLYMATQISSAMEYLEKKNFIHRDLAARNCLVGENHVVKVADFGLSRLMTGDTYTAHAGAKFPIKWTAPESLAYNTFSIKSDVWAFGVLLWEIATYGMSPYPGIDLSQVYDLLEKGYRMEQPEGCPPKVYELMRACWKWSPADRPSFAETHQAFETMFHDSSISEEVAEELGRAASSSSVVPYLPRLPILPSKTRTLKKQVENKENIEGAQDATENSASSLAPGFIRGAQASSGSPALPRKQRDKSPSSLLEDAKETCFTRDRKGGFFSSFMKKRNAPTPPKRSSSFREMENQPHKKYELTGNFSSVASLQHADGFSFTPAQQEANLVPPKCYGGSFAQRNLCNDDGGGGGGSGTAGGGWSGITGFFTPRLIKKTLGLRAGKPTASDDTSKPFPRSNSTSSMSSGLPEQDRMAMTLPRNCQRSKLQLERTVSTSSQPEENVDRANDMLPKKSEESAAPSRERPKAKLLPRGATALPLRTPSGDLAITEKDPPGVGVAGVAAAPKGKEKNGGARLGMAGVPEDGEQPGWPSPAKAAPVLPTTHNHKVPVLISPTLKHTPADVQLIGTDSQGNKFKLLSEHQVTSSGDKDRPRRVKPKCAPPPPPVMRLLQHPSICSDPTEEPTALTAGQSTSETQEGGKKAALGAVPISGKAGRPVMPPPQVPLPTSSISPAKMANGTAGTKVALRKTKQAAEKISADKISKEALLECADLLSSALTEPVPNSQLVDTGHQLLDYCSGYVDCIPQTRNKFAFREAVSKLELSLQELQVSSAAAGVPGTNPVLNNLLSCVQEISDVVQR
Aurora kinase B (Homo sapiens), sequence (Q96GD4 whole entry): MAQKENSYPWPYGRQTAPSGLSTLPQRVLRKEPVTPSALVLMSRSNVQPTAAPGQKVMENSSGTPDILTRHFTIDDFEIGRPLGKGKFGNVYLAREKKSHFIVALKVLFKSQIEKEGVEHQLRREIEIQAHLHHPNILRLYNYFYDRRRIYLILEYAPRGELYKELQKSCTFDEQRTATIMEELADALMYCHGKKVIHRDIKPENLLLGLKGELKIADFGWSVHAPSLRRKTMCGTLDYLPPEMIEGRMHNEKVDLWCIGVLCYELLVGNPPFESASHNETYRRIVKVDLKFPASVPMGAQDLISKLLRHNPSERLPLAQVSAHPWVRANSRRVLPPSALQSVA
Tyrosine-protein kinase ABL1 (Homo sapiens), sequence (P00519 whole entry): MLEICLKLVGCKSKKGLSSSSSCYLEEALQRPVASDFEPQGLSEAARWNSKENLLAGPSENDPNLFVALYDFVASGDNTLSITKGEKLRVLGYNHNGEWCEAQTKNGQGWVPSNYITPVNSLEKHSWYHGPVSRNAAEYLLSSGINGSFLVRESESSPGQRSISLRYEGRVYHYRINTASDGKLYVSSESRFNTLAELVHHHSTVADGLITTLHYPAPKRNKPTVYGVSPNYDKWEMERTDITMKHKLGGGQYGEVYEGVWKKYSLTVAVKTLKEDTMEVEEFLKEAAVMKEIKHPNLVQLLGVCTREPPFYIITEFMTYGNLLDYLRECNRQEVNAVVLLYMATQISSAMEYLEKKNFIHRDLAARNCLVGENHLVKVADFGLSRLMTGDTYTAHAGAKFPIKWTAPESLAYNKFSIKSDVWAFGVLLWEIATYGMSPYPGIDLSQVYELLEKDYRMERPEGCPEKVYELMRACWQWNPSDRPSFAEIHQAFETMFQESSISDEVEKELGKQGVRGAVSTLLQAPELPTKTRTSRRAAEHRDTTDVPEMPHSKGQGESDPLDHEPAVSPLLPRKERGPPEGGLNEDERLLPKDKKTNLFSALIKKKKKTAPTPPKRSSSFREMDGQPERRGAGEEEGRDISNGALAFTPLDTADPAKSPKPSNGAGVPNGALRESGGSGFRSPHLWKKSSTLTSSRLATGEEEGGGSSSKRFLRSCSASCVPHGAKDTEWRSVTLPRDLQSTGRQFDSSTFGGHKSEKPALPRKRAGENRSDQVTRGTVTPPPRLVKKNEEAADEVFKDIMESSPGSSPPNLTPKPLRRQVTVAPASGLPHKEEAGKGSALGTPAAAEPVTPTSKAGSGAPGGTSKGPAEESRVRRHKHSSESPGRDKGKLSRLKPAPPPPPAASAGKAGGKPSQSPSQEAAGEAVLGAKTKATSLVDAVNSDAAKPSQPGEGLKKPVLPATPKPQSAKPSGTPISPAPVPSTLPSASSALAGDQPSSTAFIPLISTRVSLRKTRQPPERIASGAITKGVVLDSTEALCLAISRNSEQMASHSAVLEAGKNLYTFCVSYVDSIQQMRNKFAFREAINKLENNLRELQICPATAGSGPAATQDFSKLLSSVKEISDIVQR

Row | SMILES | residual activity [1] | residual activity [2] | residual activity [3] | residual activity [4] | residual activity [5] | residual activity [6] | residual activity [7] | residual activity [8] | residual activity [9] | residual activity [10]
1 | COc1cc2ncnc(Nc3ccc(Oc4ccccc4)cc3)c2cc1OC | 108% (inactive) | 73% | 61% | 75% | 82% | 93% | 52% | 30% | 28% | 9%
2 | O=C(Nc1cccc(Nc2nccc(Nc3cccc(C(F)(F)F)c3)n2)c1)C1CC1 | 98% (inactive) | 90% | 68% | 76% | 46% | 44% |  |  | 1% | 2%
3 | CO[C@@H]1[C@H](N(C)C(=O)c2ccccc2)C[C@H]2O[C@]1(C)n1c3ccccc3c3c4c(c5c6ccccc6n2c5c31)C(=O)NC4 | 101% (inactive) | 75% | 89% |  | 77% | 45% | -3% | -2% | 1% | 3%
4 | N#Cc1cnc2cnc(NCc3cccnc3)cc2c1Nc1ccc(F)c(Cl)c1 | 103% (inactive) | 65% | 98% | 84% | 82% | 55% | 31% | 24% | 3% | 1%
5 | Nc1nc(Nc2ccc(S(N)(=O)=O)cc2)nn1C(=S)Nc1c(F)cccc1F | 75% (inactive) | -1% | -5% | -5% | -2% | -2% | 1% | 10% | 0% | 0%
6 | O=Nc1c(-c2c(O)[nH]c3ccccc23)[nH]c2ccccc12 | 101% (inactive) | 7% | 49% | 16% | 30% | 28% | 7% | 0% | 1% | -2%
7 | CO[C@H]1C[C@@H]2CC[C@@H](C)[C@@](O)(O2)C(=O)C(=O)N2CCCC[C@H]2C(=O)O[C@H]([C@H](C)C[C@@H]2CC[C@@H](O)[C@H](OC)C2)CC(=O)[C@H](C)/C=C(\C)[C@@H](O)[C@@H](OC)C(=O)[C@H](C)C[C@H](C)/C=C/C=C/C=C/1C | 96% (inactive) | 96% | 91% | 139% | 119% | 118% | 87% | 118% | 92% | 73%
8 | COc1ccc(S(=O)(=O)N(CCO)c2ccccc2CN(C)C/C=C/c2ccc(Cl)cc2)cc1 | 111% (inactive) | 90% | 92% | 118% | 116% | 87% | 122% | 127% | 90% | 95%
9 | CCC(=O)Nc1ccc2ncnc(Nc3cccc(Br)c3)c2c1 | 116% (inactive) | 108% | 90% | 89% | 96% | 72% | 73% | 127% | 101% | 67%
10 | Cc1cncc2cccc(S(=O)(=O)N3CCCN(C(=O)CN)C[C@H]3C)c12 | 88% (inactive) | 87% | 88% |  |  | 92% | 64% | 36% | 6% | 3%
11 | COc1cc2ncnc(Nc3ccc(NC(=O)c4ccccc4)cc3)c2cc1OC | 110% (inactive) | 100% | 101% | 81% |  | 93% | 18% | 12% | 2% | 0%
12 | CCN(CC)CCCCN1c2ccccc2Oc2ccc(Cl)cc21 | 114% (inactive) | 114% | 124% | 102% | 140% | 122% | 97% | 140% | 141% | 103%
13 | Ic1cccc(CSc2nnc(-c3ccncc3)o2)c1 | 101% (inactive) | 86% | 87% | 70% | 112% | 71% | 83% | 80% | 77% | 42%
14 | CCOc1cc2ncnc(Nc3cccc(Br)c3)c2cc1OCC | 104% (inactive) | 115% | 48% | 5% | 36% | 4% | 55% | 46% | 56% | 7%
15 | N#CC(C#N)=C(N)/C(C#N)=C/c1ccc(O)cc1 |  | 93% | 87% | 78% |  |  | 83% | 85% | 81% | 62%
16 | O=C(O)c1ccc2c3c1cccc3c(=O)n1c3ccccc3nc21 | 112% (inactive) | 72% | 101% | 80% | 91% | 74% | 72% | 16% | 64% | 18%
17 | O=C(Nc1cccc(Nc2cc(Nc3cccc(C(F)(F)F)c3)ncn2)c1)C1CC1 | 101% (inactive) | 104% | 84% | 104% | 92% | 90% | 95% | 82% | 68% | 30%
18 | COc1cc2ncnc(Nc3ccc(O)c(Br)c3)c2cc1OC | 96% (inactive) | 82% | 64% | 13% | 76% | 22% | 49% | 26% | 43% | 2%
